# Laboratory results from PubChem BioAssay AID2472 (National Center for Advancing Translational Sciences (NCATS), 2010).
# The whole screen tested about 290,000 compounds, of which about 2,000 (0.69%) were called active. The full list was thinned out, with actives kept by preference. A number with no mark means an inactive call. Cut-off read from the data, not from the text of the source: active = activity change below about -30%; inactive = the rest, inconclusive results apart.
# Assay: qHTS Assay for Inhibitors of Fructose-1,6-bisphosphate Aldolase from Giardia Lamblia: Coupling assay counterscreen
# Details: coupling enzyme system counterscreen, AmpLite Red fluorescence; at 58.2 µM (top of the series)
# Procedure, shortened: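 Activity here indicates interference with the coupling reaction, not aldolase inhibition. Compounds at 57.5 uM final met coupling enzymes for 10 min at RT; substrate and AmpLite Red detection followed, with a 525/598 nm fluorescence read after 20 min.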
# % is set by controls: 0 for no effect and ±100 for the full control effect.
row,SMILES,"activity change, negative = inhibition"
1,CC(C)(c1ccccc1)c1ccc(OCCN2CCCC2)cc1,1.45%
2,Cc1cccc(/C=N/NC(=O)CNc2cccc3ccccc23)n1,-46.7% (active)
3,Cc1noc(C)c1C(=O)N1CCOCC1,0.778%
4,O=C(NCc1ccccn1)c1ccc2nc(-c3ccco3)c(-c3ccco3)nc2c1,-38.7% (active)
5,Cc1cc(C)c(C#N)c(N2CCC(C(N)=O)CC2)n1,0.379%
6,Cc1nn(-c2ccccc2)c(Cl)c1/C=C/C(=O)c1ccc(O)cc1,6.85%
7,COc1ccc(CCC(C)N2CCc3ccccc3C2)cc1 (stereo not drawn),-2.37%
8,CCOc1cc(-c2cc(-c3ccc(NC(C)=O)cc3)nc(N)c2C#N)ccc1O,-0.764%
9,COc1ccc2cc(S(=O)(=O)Nc3ccccn3)ccc2c1,0.329%
10,COc1ccc2oc(=O)c(C(=O)NCc3ccccn3)cc2c1,-2.85%
11,O=C(O)c1cc(S(=O)(=O)NC2CCCc3ccccc32)ccc1O (stereo not drawn),20.1%
12,c1ccc2c(Nc3ccncc3)nc(-c3ccc4c(c3)OCO4)nc2c1,-0.804%
13,COc1ccc(Br)cc1C1C2C=CCC(C)C2C(=O)N1Cc1ccccc1 (stereo not drawn),4.05%
14,Cc1ccc(S(=O)(=O)c2c(N)n(C)c3nc4ccccc4nc23)cc1,-4.65%
15,Oc1c(C=Nc2cccc3nsnc23)ccc2ccccc12,-48.9% (active)
16,COC(=O)C/C=C/[C@@H](C)[C@H](NC(=O)OCC(Cl)(Cl)Cl)c1ccccc1,-1.95%
17,CCc1ccccc1NC(=O)CN(C)C(=O)COc1ccc(C)nc1[N+](=O)[O-],-2.08%
18,Cc1ccc(-c2c3c(=O)n(C)c(=O)n(C)c3cn2-c2ccccc2O)cc1,-32% (active)
19,COc1ccc(S(=O)(=O)N2CCCC(C(=O)NCCCn3ccnc3)C2)cc1OC (stereo not drawn),-2.16%
20,Cc1ccc(C(=O)Nc2cccc3ncccc23)cc1[N+](=O)[O-],0.485%

row,SMILES,"activity change, negative = inhibition"
1,O=S(=O)(Nc1cccc(Oc2ccc(Cl)cc2)n1)c1ccc(F)cc1,3.65%
2,CCOC(=O)c1c(-c2ccc(C)cc2)csc1/N=C(\C)C1=C(O)c2ccccc2C1=O,3.5%
3,CCOc1ccc2[nH]c(=O)c(C(c3nnnn3CCOC)N3CCOCC3)cc2c1 (stereo not drawn),-2.27%
4,Cc1cc(C)cc(C(=O)NCCN2CCOCC2)c1,0.78%
5,CC(C)(C)c1ccc(SCCc2ccncc2)cc1,1.38%
6,Cc1c(S(=O)(=O)O)oc2c1C(=O)C(=O)c1c-2ccc2c1CCCC2(C)C,-38.9% (active)
7,CCCCC/C=C\C/C=C\C/C=C\CCCCC(=O)NCC(=O)O,4.26%
8,Cc1cccnc1NC(=O)CSc1nnc(COc2ccc(C(C)C)cc2)n1C,-3.92%
9,CCCC(=O)N1CCC(CCC(=O)NC2CC2)CC1,0.0768%
10,Cc1oc2c(c1C(=O)N1CCOCC1)C(=O)c1ccccc1C2=O,-40.8% (active)
11,COC(=O)C(C(=O)OC)[C@@H](NC=O)c1ccccc1,1.57%
12,COc1ccc(CC(=O)Nc2c(C(N)=O)oc3ccccc23)cc1,2.14%
13,O=C1C(c2ccccn2)=[N+]([O-])c2ccccc21,-40.5% (active)
14,COc1ccc(C(=O)N2CCC3(CC2)CCN(c2ccccn2)CC3)cc1,-4.93%
15,COc1ccc(-c2ccc(OC)c(C3C4C=CCC(C)C4C(=O)N3Cc3ccccc3)c2)cc1C (stereo not drawn),-0.316%
16,COc1ccc(OCCCON2C(=O)c3ccccc3C2=O)cc1,0.279%
17,CC(=O)Nc1ccc(NC(=O)C2CCCN(S(=O)(=O)c3ccc(Cl)cc3)C2)cc1 (stereo not drawn),1.51%
18,CCN1CCN(c2sc(S(C)(=O)=O)nc2S(=O)(=O)c2ccc(Cl)cc2)CC1,1.03%
19,COc1ccc(/C=N/Nc2nc3ccccc3c(=O)[nH]2)cc1,0.889%
20,CCN(CC)CCn1c(N)c(S(=O)(=O)c2ccccc2)c2nc3ccccc3nc21,2.05%

row,SMILES,"activity change, negative = inhibition"
1,CCOC(=O)c1ccccc1C(=O)N1CCOCCOCCOCC1,-0.445%
2,O=C(Nc1cc(C(=O)Nc2ccc(S(=O)(=O)O)cc2)cc(C(=O)Nc2ccc(S(=O)(=O)O)cc2)c1)Nc1cc(C(=O)Nc2ccc(S(=O)(=O)O)cc2)cc(C(=O)Nc2ccc(S(=O)(=O)O)cc2)c1,4.94%
3,CN(Cc1ccc(F)cc1Cl)S(=O)(=O)c1cccs1,-12.4%
4,CC(=O)N(C1=C(Cl)C(=O)c2ccccc2C1=O)c1ccc(C(=O)O)cc1,-85.1% (active)
5,Cc1ccc(OCC(=O)NC(C)c2ccccc2)c([N+](=O)[O-])n1 (stereo not drawn),0.28%
6,O=C(CN1C(=O)COc2ccccc21)Nc1ccc(F)cc1,-7.46%
7,O=S(=O)(Nc1ccc2cn[nH]c2c1)c1ccccc1,-8.07%
8,COc1ccc(Cl)cc1NC(=O)COC(=O)C(CC(C)C)N1C(=O)C2CC=CCC2C1=O (stereo not drawn),-0.682%
9,Cc1cccc2c3c(ccc12)C1=C(C(=O)C3=O)C(C)CO1 (stereo not drawn),-60.2% (active)
10,COc1cccc(C(=O)Nc2nnc(S(=O)(=O)N3CCCCC3)s2)c1,-31.6% (active)
11,CC(C)CNS(=O)(=O)c1ccc(CCC(=O)NCc2ccc(Cl)cc2)cc1,2.27%
12,O=C(Nc1nnc(S(=O)(=O)N2CCCCCC2)s1)c1cccc(Br)c1,-13.3%
13,C=CCn1c(N)c(S(=O)(=O)c2cccs2)c2nc3ccccc3nc21,-35.3% (active)
14,Cc1ccc(/C=N/NC(=O)COc2ccccc2-c2ccccc2)cc1,0.851%
15,COc1cccc(CNC(=O)CCC2CCCN(Cc3ccc(OC(F)F)cc3)C2)c1 (stereo not drawn),5.02%
16,C=C(C(C)=O)C(O)c1cccs1 (stereo not drawn),2.11%
17,COc1ccc(-c2c(-c3ccc(OC)cc3O)nc(C)nc2C(F)(F)F)cc1,2.62%
18,Cn1c(-c2ccco2)nc2cc3ccccc3cc21,-10.1%
